From PubChem BioAssay (NCATS)
Where “and” joins values, the source holds several entries; their conditions need not be identical. Equal values may be shown once. Results filed as inconclusive are left out. The source holds several records for some structures; these can differ, active in one and inactive in another. Calls of active or inactive are those of the source. Unless noted, the call rests on the fitted dose curve; in most records, active means well fitted curve in the direction sought with a large enough effect; inconclusive means small, poorly fitted or top-dose-only effect, or another doubt; inactive means no such curve, though single readings can be large; an effect the other way counts as inactive or inconclusive.

Tests used:
WaGa = assay: qHTS assay to identify novel small-molecules to repurpose for Merkel cell carcinoma treatment (AID 1296009); settings: MCC and control cell lines, CellTiter-Glo viability, 72 h; series mostly up to 46 µM; further: nearly all actives have a fitted effect of over 60% in size; further: potency means the concentration at half of the fitted maximal effect
Procedure, shortened: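 72 hr, 37 degree celsius; NPC 8-pt / MIPE 11-pt dose response; compound pinned in DMSO; CellTiter-Glo, 10 min RT, luminescence; normalized to no-cell and DMSO controls.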

C33A = assay: Primary qHTS to identify gynecologic anti-cancer compounds using libraries of approved drugs and bioactive compounds (AID 1345084); settings: Gynecologic cancer cell panel viability, ATPlite luminescence, 48 h; series mostly up to 57.5 µM; further: nearly all actives have a fitted effect of over 55% in size; further: potency means the concentration at half of the fitted maximal effect
Procedure, shortened: (§1)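 Cells, 1,000 per well, plated 16 h, then exposed 48 h at 37 C to compounds. Viability by ATPlite luminescence after 15 min at room temperature.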

CASKI = assay: as above; settings: Gynecologic cancer cell panel viability, ATPlite luminescence, 48 h; series mostly up to 57.5 µM
Procedure, shortened: as §1

Es-2 = assay: as above; settings: Gynecologic cancer cell panel viability, ATPlite luminescence, 48 h; series mostly up to 57.5 µM
Procedure, shortened: as §1

HeLa = assay: as above; settings: Gynecologic cancer cell panel viability, ATPlite luminescence, 48 h; series mostly up to 57.5 µM
Procedure, shortened: as §1

Hek293T = assay: as above; settings: Gynecologic cancer cell panel viability, ATPlite luminescence, 48 h, control line for the selectivity index; series mostly up to 57.5 µM
Procedure, shortened: as §1

JEG-3 = assay: as above; settings: Gynecologic cancer cell panel viability, ATPlite luminescence, 48 h; series mostly up to 57.5 µM
Procedure, shortened: as §1

OV90 = assay: as above; settings: Gynecologic cancer cell panel viability, ATPlite luminescence, 48 h; series mostly up to 57.5 µM
Procedure, shortened: as §1

PA-1 = assay: as above; settings: Gynecologic cancer cell panel viability, ATPlite luminescence, 48 h; series mostly up to 57.5 µM
Procedure, shortened: as §1

SKOV3 = assay: as above; settings: Gynecologic cancer cell panel viability, ATPlite luminescence, 48 h; series mostly up to 57.5 µM
Procedure, shortened: as §1

Tov-21-G = assay: as above; settings: Gynecologic cancer cell panel viability, ATPlite luminescence, 48 h; series mostly up to 57.5 µM
Procedure, shortened: as §1

Tov112D = assay: as above; settings: Gynecologic cancer cell panel viability, ATPlite luminescence, 48 h; series mostly up to 57.5 µM
Procedure, shortened: as §1

[1] = Drug repurposing screens with cells derived from glioblastoma tumor samples (AID 1345199); settings: GBM patient neurospheres viability, ATP luminescence, 48 h; further: nearly all actives have a fitted effect of over 40% in size; further: potency means the concentration at half of the fitted maximal effect; on activity, negative = cell killing: on the % scale 0 is the no-effect control and ±100 the full control effect
Procedure, shortened: (§2)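 Four patient lines of CD133+ GBM neurospheres were screened at several concentrations; hits were retested in those lines plus three slower-growing GBM lines, using 48-hour treatment and ATP-based viability.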

astro = assay: as above; settings: viability, ATP luminescence, 48 h; series mostly up to 45.9 µM
Procedure, shortened: as §2

CAOV3 = assay: Primary qHTS to identify gynecologic anti-cancer compounds using libraries of approved drugs and bioactive compounds (AID 1345084); settings: Gynecologic cancer cell panel viability, ATPlite luminescence, 48 h; series mostly up to 57.5 µM; further: nearly all actives have a fitted effect of over 55% in size; further: potency means the concentration at half of the fitted maximal effect
Procedure, shortened: as §1

[2] = target: Nuclear receptor subfamily 1 group I member 2 (Rattus norvegicus) (UniProt Q9R1A7); assay: qHTS assay for small molecule activators of the rat pregnane X receptor (rPXR) signaling pathway (AID 651751; call rule not given here; further: 0% is about no effect); settings: rPXR reporter cells, luciferase (One-Glo), 24 h
Sequence of Nuclear receptor subfamily 1 group I member 2 (Rattus norvegicus) (Q9R1A7 whole entry, looked up): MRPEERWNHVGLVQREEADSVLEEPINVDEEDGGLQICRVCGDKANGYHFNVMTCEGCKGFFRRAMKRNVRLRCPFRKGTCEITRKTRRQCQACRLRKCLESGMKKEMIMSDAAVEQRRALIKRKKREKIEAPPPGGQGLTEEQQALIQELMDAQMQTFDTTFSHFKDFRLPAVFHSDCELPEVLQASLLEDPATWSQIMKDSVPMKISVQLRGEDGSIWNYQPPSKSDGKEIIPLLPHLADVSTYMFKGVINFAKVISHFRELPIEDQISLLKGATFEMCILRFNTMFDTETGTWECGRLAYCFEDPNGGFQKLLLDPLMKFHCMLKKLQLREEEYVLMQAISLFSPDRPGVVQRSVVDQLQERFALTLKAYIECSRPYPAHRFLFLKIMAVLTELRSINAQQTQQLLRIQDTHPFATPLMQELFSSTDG

[3] = qHTS assay for small molecule activators of the human pregnane X receptor (PXR) signaling pathway (AID 720659; call rule not given here; further: 0% is about no effect)
[4] = at 20 µM (top of the series), tumour line C
[5] = at 21.2 µM (top of the series), tumour line B
[6] = at 21.2 µM (top of the series), tumour line D
[7] = at 21.3 µM (top of the series), tumour line A
[8] = at 45.9 µM (top of the series), tumour line B
[9] = at 45.9 µM (top of the series), tumour line D
[10] = at 46 µM (top of the series), tumour line A
[11] = at 46.1 µM (top of the series), tumour line C

C[C@@H]1C[C@H]2[C@@H]3C[C@H](F)C4=CC(=O)C=C[C@]4(C)[C@@]3(F)[C@@H](O)C[C@]2(C)[C@@]1(O)C(=O)CO
inactive: Potency (WaGa) | Potency (C33A) | Potency (CASKI) | Potency (Es-2) | Potency (HeLa) | Potency (Hek293T) | Potency (JEG-3) | Potency (OV90) | Potency (PA-1) | Potency (SKOV3) | Potency (Tov-21-G) | Potency (Tov112D) | activity, negative = cell killing [1, 4] 17.9% | activity, negative = cell killing [1, 5] -15.7% | activity, negative = cell killing [1, 6] -7.98% | activity, negative = cell killing [1, 7] -20.6% | Potency (astro)

CCN(CC)CCCC(C)Nc1c2ccc(Cl)cc2nc2ccc(OC)cc12 (configuration not stated)
inactive: Potency (Es-2) | Potency (HeLa) | Potency (Tov112D)
12.6 µM (active) and inactive: Potency (C33A)
active: Potency (WaGa) 26.6 µM | Potency (CAOV3) 3.98 µM | Potency (OV90) 8.91 µM | Potency (astro) 20 µM

COc1ccc(Cl)cc1C(=O)NCCc1ccc(S(=O)(=O)NC(=O)NC2CCCCC2)cc1
inactive: Potency (WaGa) | Potency (C33A) | Potency (CASKI) | Potency (Es-2) | Potency (HeLa) | Potency (Hek293T) | Potency (JEG-3) | Potency (OV90) | Potency (PA-1) | Potency (SKOV3) | Potency (Tov-21-G) | Potency (Tov112D) | activity, negative = cell killing [1, 8] 5.08% | activity, negative = cell killing [1, 9] -17.4% | activity, negative = cell killing [1, 10] -29% | activity, negative = cell killing [1, 11] -8.3% | Potency (astro) | max response [2] 1.29%

CCCCOC(=O)c1ccc(O)cc1
inactive: Potency (WaGa) | Potency (C33A) | Potency (CASKI) | Potency (Es-2) | Potency (HeLa) | Potency (Hek293T) | Potency (JEG-3) | Potency (OV90) | Potency (PA-1) | Potency (SKOV3) | Potency (Tov-21-G) | Potency (Tov112D) | activity, negative = cell killing [1, 8] -17.3% | activity, negative = cell killing [1, 9] -11.1% | activity, negative = cell killing [1, 11] 26.3% | Potency (astro) | max response [2] -8.55% and 2.81%

OCC(CO)N[C@H]1C[C@](O)(CO)[C@@H](O)[C@H](O)[C@H]1O
inactive: Potency (WaGa) | Potency (C33A) | Potency (CASKI) | Potency (Es-2) | Potency (HeLa) | Potency (Hek293T) | Potency (JEG-3) | Potency (OV90) | Potency (PA-1) | Potency (SKOV3) | Potency (Tov-21-G) | Potency (Tov112D) | activity, negative = cell killing [1, 8] -9.88% | activity, negative = cell killing [1, 9] 10.9% | activity, negative = cell killing [1, 10] -13.3% | activity, negative = cell killing [1, 11] -4.04% | Potency (astro)

CCC(=O)c1ccc(O)cc1
inactive: Potency (WaGa) | Potency (C33A) | Potency (CASKI) | Potency (Es-2) | Potency (HeLa) | Potency (Hek293T) | Potency (JEG-3) | Potency (OV90) | Potency (PA-1) | Potency (SKOV3) | Potency (Tov-21-G) | Potency (Tov112D) | activity, negative = cell killing [1, 8] -5.56% | activity, negative = cell killing [1, 9] -10.1% | activity, negative = cell killing [1, 10] -28.1% | activity, negative = cell killing [1, 11] -21.6% | Potency (astro)

O=C1O[C@H]([C@@H](O)CO)C(O)=C1O
inactive: Potency (WaGa) | Potency (C33A) | Potency (CASKI) | Potency (Es-2) | Potency (HeLa) | Potency (Hek293T) | Potency (JEG-3) | Potency (OV90) | Potency (PA-1) | Potency (SKOV3) | Potency (Tov-21-G) | Potency (Tov112D) | activity, negative = cell killing [1, 8] -10.4% and -5.65% | activity, negative = cell killing [1, 9] -12.1% and -20.9% | activity, negative = cell killing [1, 10] -0.597% | activity, negative = cell killing [1, 11] -3.99% and -11% | Potency (astro) | max response [2] 2.78% and -0.0955% | outcome [3]

NCC(=O)CCC(=O)O
inactive: Potency (WaGa) | Potency (C33A) | Potency (CASKI) | Potency (Es-2) | Potency (HeLa) | Potency (Hek293T) | Potency (JEG-3) | Potency (OV90) | Potency (PA-1) | Potency (SKOV3) | Potency (Tov-21-G) | Potency (Tov112D) | activity, negative = cell killing [1, 8] -16.2% | activity, negative = cell killing [1, 9] -11% | activity, negative = cell killing [1, 10] -11% | activity, negative = cell killing [1, 11] -6.71% | Potency (astro)

NS(=O)(=O)c1cc2c(cc1Cl)NC(CSCc1ccccc1)=NS2(=O)=O
inactive: Potency (WaGa) | Potency (C33A) | Potency (CASKI) | Potency (Es-2) | Potency (HeLa) | Potency (Hek293T) | Potency (JEG-3) | Potency (OV90) | Potency (PA-1) | Potency (SKOV3) | Potency (Tov-21-G) | Potency (Tov112D) | activity, negative = cell killing [1, 4] 5.29% | activity, negative = cell killing [1, 5] -6.25% | activity, negative = cell killing [1, 6] -24.5% | activity, negative = cell killing [1, 7] -18.3% | Potency (astro)

CCn1cc(C(=O)O)c(=O)c2cnc(N3CCNCC3)nc21
inactive: Potency (WaGa) | Potency (C33A) | Potency (CASKI) | Potency (Es-2) | Potency (HeLa) | Potency (Hek293T) | Potency (JEG-3) | Potency (OV90) | Potency (PA-1) | Potency (SKOV3) | Potency (Tov-21-G) | Potency (Tov112D) | activity, negative = cell killing [1, 4] -6% | activity, negative = cell killing [1, 5] -11.9% | activity, negative = cell killing [1, 6] -14.4% | activity, negative = cell killing [1, 7] -22% | Potency (astro)

CC(C)(C(=O)O)c1ccc(C(O)CCCN2CCC(C(O)(c3ccccc3)c3ccccc3)CC2)cc1 (configuration not stated)
inactive: Potency (WaGa) | Potency (C33A) | Potency (CASKI) | Potency (Es-2) | Potency (HeLa) | Potency (Hek293T) | Potency (JEG-3) | Potency (OV90) | Potency (PA-1) | Potency (SKOV3) | Potency (Tov-21-G) | Potency (Tov112D) | activity, negative = cell killing [1, 8] 0.768% | activity, negative = cell killing [1, 9] 0.91% | activity, negative = cell killing [1, 10] -18.8% | activity, negative = cell killing [1, 11] 14% | Potency (astro)

CC(C)(O)c1ccccc1CC[C@@H](SCC1(CC(=O)O)CC1)c1cccc(/C=C/c2ccc3ccc(Cl)cc3n2)c1
inactive and 35.5 µM (active): Potency (SKOV3)
inactive: Potency (WaGa) | Potency (C33A) | Potency (CASKI) | Potency (Es-2) | Potency (HeLa) | Potency (Hek293T) | Potency (JEG-3) | Potency (OV90) | Potency (PA-1) | Potency (Tov-21-G) | Potency (Tov112D) | activity, negative = cell killing [1, 8] -2.34% | activity, negative = cell killing [1, 9] -14.4% | activity, negative = cell killing [1, 11] -19.5%
active: Potency (astro) 20 µM
